High-throughput results (PubChem BioAssay)
ALDH1A1 block: ALDH1A1 (human) enzyme inhibition; Purified ALDH1A1, NADH fluorescence, propionaldehyde substrate; AID 1030; Potency, µM (series often up to 75.3 µM), for the others: at the top dose activity, negative = inhibition, most hits filed as inhibitors; 7.3% of 220,000 active; active = well fitted inhibition curve with a large enough effect, not every such curve was filed as active; inconclusive = small, poorly fitted or top-dose-only effect, or another doubt; inactive = no such curve, though single readings can be large or run the other way;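 note: plate controls were no enzyme wells and a reference inhibitor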
Target sequence (P00352 whole entry, looked up): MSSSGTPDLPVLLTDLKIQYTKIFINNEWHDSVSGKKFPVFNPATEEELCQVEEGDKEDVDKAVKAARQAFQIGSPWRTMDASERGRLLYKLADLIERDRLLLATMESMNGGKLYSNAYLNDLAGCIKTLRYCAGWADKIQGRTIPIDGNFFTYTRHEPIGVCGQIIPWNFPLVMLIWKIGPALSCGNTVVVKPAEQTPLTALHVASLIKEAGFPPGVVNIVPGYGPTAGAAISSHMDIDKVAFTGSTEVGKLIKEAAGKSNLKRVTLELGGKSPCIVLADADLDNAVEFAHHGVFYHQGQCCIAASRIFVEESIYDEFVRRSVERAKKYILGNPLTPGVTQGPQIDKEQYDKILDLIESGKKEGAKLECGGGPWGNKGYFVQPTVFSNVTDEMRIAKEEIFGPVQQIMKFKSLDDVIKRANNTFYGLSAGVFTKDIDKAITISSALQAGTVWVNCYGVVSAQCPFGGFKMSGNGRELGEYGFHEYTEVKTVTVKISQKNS
NPSR antagonist: neuropeptide S receptor (human) antagonism, cAMP. CHO-NPSR cells, cAMP TR-FRET, antagonist mode. Potency, µM (top dose mostly 38.3 µM), for the others: top-dose activity change, negative = inhibition, hits mostly inhibitors. 1% of 220,000 active. AID 1461; note: nearly all actives have a fitted effect of over 50% in size
Tau fluor counter: counter-screen for tau fibril formation inhibitors | Potency, µM (doses to about 57.7 µM), without a hit: at the highest dose activity change, negative = decrease | tau K18 P301L Alexa594 fluorescence, heparin fibrillization | 0.93% of 280,000 active | AID 1463; note: nearly all actives have a fitted effect of over 55% in size
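Human K18 P301L tau (15 uM unlabeled plus 0.24 uM Alexa 594-labeled, final) in 100 mM sodium acetate pH 7 was mixed with compound and 20 uM heparin and incubated 6 hr at 37 C.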
HPGD inh: inhibitors of human 15-hydroxyprostaglandin dehydrogenase (HPGD). purified HPGD, NADH fluorescence kinetic, PGE2 substrate. Potency, µM, without a hit: at the top dose activity change, negative = inhibition, hits mostly inhibitors. 4.3% of 150,000 active; active = well fitted inhibition curve with a large enough effect, not every such curve was filed as active; inconclusive = small, poorly fitted or top-dose-only effect, or another doubt; inactive = no such curve, though single readings can be large or run the other way
Target sequence (P15428 whole entry, looked up): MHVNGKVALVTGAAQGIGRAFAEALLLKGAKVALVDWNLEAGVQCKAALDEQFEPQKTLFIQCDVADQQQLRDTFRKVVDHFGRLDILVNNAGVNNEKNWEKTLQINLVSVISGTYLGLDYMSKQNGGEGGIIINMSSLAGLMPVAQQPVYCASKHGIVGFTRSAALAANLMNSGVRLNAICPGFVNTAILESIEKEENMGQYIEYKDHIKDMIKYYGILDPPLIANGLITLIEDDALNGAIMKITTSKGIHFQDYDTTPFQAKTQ
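NADH formation kinetics: reaction with 30 uM PGE2 and 1 mM NAD+ (final), 20 nM enzyme, Tris-HCl pH 8 with Tween 20, after 15 min compound preincubation at room temperature. Fluorescence change, last versus first of five reads.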
Tau FP inhib: blocks human tau fibril formation measured by polarization | P10636 | K18 P301L tau heparin fibrillization, Alexa594 FP, 6 h | Potency, µM (titrated, usually from 57.7 µM), without a hit: at the top dose activity, negative = inhibition, hits mostly inhibitors | 0.39% of 280,000 active | AID 1468; note: nearly all actives have a fitted effect of over 55% in size
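FP of Alexa 594-tau after heparin (20 uM) induction. Substrate: human K18 P301L, 15 uM unlabeled, 0.24 uM labeled. Buffer 100 mM sodium acetate pH 7. 6 hr, 37 C.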
Tau fibril ThT: inhibitors of human tau fibril formation, thioflavin T binding; P10636; recombinant tau K18 P301L (four-repeat tau fragment), heparin-induced fibrillization, ThT fluorescence; Potency, µM (series often up to 57.4 µM), inactives show top-dose activity, negative = inhibition, most hits filed as inhibitors; 2.1% of 270,000 active; AID 1460; note: nearly all actives have a fitted effect of over 55% in size
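Recombinant human tau K18 fragment […] carrying P301L, 15 uM unlabeled plus 0.24 uM Alexa 594-labeled, was fibrillized with 20 uM heparin in 100 mM sodium acetate pH 7 for 6 hr at 37 C; 30 uM ThT fluorescence read after 1 hr.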
The depositor's hits bear a star; u = inconclusive; x = not tested or not shown; [ ] = dose if it differs, or a comment. An excerpt weighted towards active compounds, which were near 9.5% of everything screened. Unless noted, calls come from the whole dose curve; as a rule, active = well fitted curve in the direction sought with a large enough effect; inconclusive = small, poorly fitted or top-dose-only effect, or another doubt; inactive = no such curve, though single readings can be large; an effect the other way counts as inactive or inconclusive. Unless noted, % is set by controls: 0 for no effect and ±100 for the full control effect; potency is the fitted concentration of half-maximal effect.

SMILES	ALDH1A1 block	NPSR antagonist	Tau fluor counter	HPGD inh	Tau FP inhib	Tau fibril ThT
COC(=O)c1sc(NC(=O)c2ccc(Cn3cc(Cl)cn3)o2)c(C#N)c1C	3.55µM*	u	u	15.8µM*	u	25.1µM*
O=C(CS)Nc1ccc2ccccc2c1	x	-18.4%[7.67 µM]	u	x	u	25.1µM*
O=C(Nc1ccncc1)Nc1ccc(F)c(Cl)c1	2.1%	28.2%	u	x	u	6.7%
O=C(Nc1ccccc1)c1ccc(NCC2CCCO2)c([N+](=O)[O-])c1 (centres undefined)	u	-8.8%[46.1 µM]	-3.2%	-20.5%	-13.2%	7.3%
C=CCn1c(SCc2nc3ccccc3nc2C)nnc1-c1ccoc1C	1.58µM*	u	4.3%	25.1µM*	-1.9%	9.5%
Cc1ccc(-n2nc(C)c3c2OC(N)=C(C#N)C3c2ccc(F)cc2)cc1 (centres undefined)	4.3%	-1.3%[46.1 µM]	-4.5%	-4.0%	-1.9%	-2.7%
C[C@H]1C2=C3C(CC[C@H]4C(OCc5ccc(F)cc5C(F)(F)F)OC[C@](C)([C@@H]34)N(C(=O)OC(C)(C)C)C2)C(CO)C1CO (some centres undefined)	3.9%	x	-7.3%	-17.3%	0.7%	-8.6%
COc1ccc(N2CCC(CNC(=O)Nc3ccccc3)C2)cc1 (centres undefined)	5.01µM*	-15.1%[46.1 µM]	u	u	6.6%	u
COc1cc(-c2csc(C)n2)ccc1O	-0.2%	5.8%[46.1 µM]	-0.4%	2.3%	-4.2%	-5.1%
Cc1noc(C)c1S(=O)(=O)NCCc1csc2nc(-c3ccc(Cl)cc3)nn12	x	x	u	x	u	-2.5%
S=c1[nH]cc(-c2ccccc2)n1-c1ccccc1Cl	0.891µM*	0.6%	-2.2%	17.8µM*	4.2%	4.8%
COC(=O)CN1C(=O)S/C(=C/c2ccc(N3CCCCC3)o2)C1=O	0.282µM*	u	-24.1%	-11.4%	u	25.1µM*
Cc1cccc(C(=O)NC(=S)Nc2ccc(S(=O)(=O)N3CCCCC3)cc2)c1	8.91µM*	-20.9%[46.1 µM]	-24.0%	-9.7%	-11.1%	-11.8%
CC1CC(C)CN(S(=O)(=O)c2ccc(C(=O)Nc3sccc3C(N)=O)cc2)C1 (centres undefined)	u	u	-13.3%	u	u	9.3%
O=C(CCn1c(=O)c2cccn2c2cccnc21)NCc1cccc(Br)c1	x	x	-1.7%	x	0.6%	9.8%
CCN(CC)S(=O)(=O)c1ccc(N2CCOCC2)c(NC(=O)c2c3c(nc4ccccc24)CCC3)c1	6.31µM*	22.3%	-16.7%	-0.6%	16.2%	-4.9%
CN(C)c1ccc(NC(=O)Cn2cc(S(=O)(=O)Cc3ccccc3Cl)c3ccccc32)cc1	x	x	11.2µM*[quencher]	x	16.8%	u
O=C(COc1ccc(Br)cc1Br)NC(=S)N1CCCc2ccccc21	11.2µM*	-12.7%[46.1 µM]	u	-16.9%	0.8%	u
CC(C)c1ccc(NC(=O)c2ccc(CN3CC(=O)N4CCCCC4C3=O)cc2)cc1 (centres undefined)	x	x	-19.9%	x	0.2%	-15.9%
CCOC(=O)C1(C)/C(=N/Nc2cccc(Cl)c2)C(=O)C(=O)N1c1ccccc1 (centres undefined)	u	-12.0%[46.1 µM]	-15.8%	31.6µM*	-3.5%	20µM*
Brc1ccccc1OCCCCCN1CCOCC1	11.2µM*	-6.9%	-4.1%	x	1.9%	-12.9%
S=C(NCc1ccccc1)NCc1ccc(CNC(=S)NCc2ccccc2)cc1	-9.0%	-15.4%	u	-19.5%	u	10.2%
N[C@@H](CC1=CS(=O)(=O)c2ccc(Cl)cc21)C(=O)O	-9.3%[13.5 µM]	x	x	-8.8%	x	x
Clc1ccccc1-c1nc2nc3ccccc3nc2n1-c1ccc2c(c1)OCO2	11.2µM*	-36.4%	0.3%	-16.4%	5.5%	-1.6%
CCCC(O)(CCN1CCOCC1)c1ccc(Br)cc1 (centres undefined)	5.01µM*	12.5%[46.1 µM]	1.9%	-8.0%	-7.3%	1.5%
SMILES	ALDH1A1 block	NPSR antagonist	Tau fluor counter	HPGD inh	Tau FP inhib	Tau fibril ThT
N=C1C=CC(=C(c2ccc(N)cc2)c2ccc(N)cc2)C=C1	7.3%[13.5 µM]	x	x	10µM*	x	x
O=[N+]([O-])c1ccc(/C=N/Nc2ccc3ccccc3c2)o1	6.5%	-26.7%	3.55µM*[quencher]	-11.5%	u	3.16µM*
O=C1c2ccccc2C(=O)c2c1cccc2N1CCCC1	u	-16.8%	u	-8.3%	u	14.1µM*
O=C(c1ccc(-n2c(=O)c(=O)[nH]c3ccccc32)cc1)N1CCCN(Cc2ccccc2)CC1	u	x	x	-6.8%	x	x
CC(=O)Nc1ccc(C(=O)CSc2nnnn2C(C)C)cc1	-3.2%	2.9%[46.1 µM]	4.8%	-10.7%	-2.4%	12.8%
CCc1cc(-c2nc(N)ncc2-c2ccc(Br)cc2)c(O)cc1OC	x	u	12.6µM*[quencher]	x	-2.8%	u
CCc1ccc(CNC(=O)c2cnc3sc4cc(OC)ccc4n3c2=O)cc1	x	x	-10.7%	x	-3.8%	-6.6%
CC1=CN2CC(O)CN=C2C=C1 (centres undefined)	u	-2.0%[46.1 µM]	-12.3%	u	-5.6%	-10.0%
CC(C)COc1ccc(C(=O)N(Cc2ccc(N(C)C)cc2)Cc2ccco2)cc1	x	x	-22.6%	x	3.7%	-15.4%
CC(C)CNc1nc(N)[nH]c(=O)c1NC=O	21.6%[13.5 µM]	x	x	-7.2%	x	x
CC(=O)c1ccc(-n2c(SCC(=O)c3c[nH]c4ccccc34)nc3ccccc3c2=O)cc1	17.2%	-4.3%	1.3%	28.2µM*	12.1%	-4.9%
COc1cccc(NC(=O)CSc2ncc(S(=O)(=O)c3ccc(C)c(C)c3)c(=O)[nH]2)c1	x	x	-0.8%	x	9.9%	4.3%
O=C(CCCl)N(Cc1nc2ccccc2c(=O)[nH]1)Cc1cccs1	-7.4%	-9.4%	-5.1%	x	-3.0%	-4.2%
N#Cc1ccc(-c2ccco2)nc1SCC(=O)c1ccc(Cl)cc1	u	-11.0%[46.1 µM]	u	-20.1%	-3.7%	5.01µM*
O=C(NC1CCCCC1)Sc1ccc(Cl)cc1	u	-8.9%[46.1 µM]	-5.3%	8.91µM*	u	u
CC(C)[C@H](N=Cc1ccccc1O)C(=O)O	-10.0%[13.5 µM]	x	x	-4.2%	x	x
COC(=O)c1ccc(C(NC(=O)OCc2ccccc2)/C(I)=C/[C@@H](C)C(=O)NCc2ccc(C)o2)cc1 (some centres undefined)	28.2µM*	x	-7.5%	-27.1%	-2.7%	u
CN1CCN(C(=O)C2=C[C@@H](c3ccc(Br)cc3)C[C@@H](OCc3ccc(CO)cc3)O2)CC1	-3.0%	15.4%	-0.8%	x	7.8%	-2.4%
C=CCN(CC=C)Cc1c(C)[nH]c2ccc(C(=O)OCC)cc2c1=O	u	3.5%[46.1 µM]	-0.3%	u	1.7%	-6.6%
COc1ccc(-n2c(-c3ccc(Br)cc3)c[n+]3c2CCc2ccccc2-3)cc1	1.8%	15.0%	0.5%	-6.0%	-1.6%	-17.4%
